{
  "source": "PubChem BioAssay (Tox21)",
  "note": "Inconclusive results are not listed. Calls of active or inactive are those of the source. Calls come from the whole dose curve; as a rule, active = well fitted inhibition curve with a large enough effect in the signal ratio in the repeat runs (not every such curve was filed as active); inconclusive = weak or mixed curves, or effect the other way; inactive = no such curve, though single readings can be large or run the other way; the % refers to the signal ratio. % is set by controls: 0 for no effect and ±100 for the full control effect; potency is the fitted concentration of half-maximal effect.",
  "data": [
    {"molecular_target": "Glucocorticoid receptor (Homo sapiens) (UniProt P04150)", "sequence (P04150 whole entry, looked up)": "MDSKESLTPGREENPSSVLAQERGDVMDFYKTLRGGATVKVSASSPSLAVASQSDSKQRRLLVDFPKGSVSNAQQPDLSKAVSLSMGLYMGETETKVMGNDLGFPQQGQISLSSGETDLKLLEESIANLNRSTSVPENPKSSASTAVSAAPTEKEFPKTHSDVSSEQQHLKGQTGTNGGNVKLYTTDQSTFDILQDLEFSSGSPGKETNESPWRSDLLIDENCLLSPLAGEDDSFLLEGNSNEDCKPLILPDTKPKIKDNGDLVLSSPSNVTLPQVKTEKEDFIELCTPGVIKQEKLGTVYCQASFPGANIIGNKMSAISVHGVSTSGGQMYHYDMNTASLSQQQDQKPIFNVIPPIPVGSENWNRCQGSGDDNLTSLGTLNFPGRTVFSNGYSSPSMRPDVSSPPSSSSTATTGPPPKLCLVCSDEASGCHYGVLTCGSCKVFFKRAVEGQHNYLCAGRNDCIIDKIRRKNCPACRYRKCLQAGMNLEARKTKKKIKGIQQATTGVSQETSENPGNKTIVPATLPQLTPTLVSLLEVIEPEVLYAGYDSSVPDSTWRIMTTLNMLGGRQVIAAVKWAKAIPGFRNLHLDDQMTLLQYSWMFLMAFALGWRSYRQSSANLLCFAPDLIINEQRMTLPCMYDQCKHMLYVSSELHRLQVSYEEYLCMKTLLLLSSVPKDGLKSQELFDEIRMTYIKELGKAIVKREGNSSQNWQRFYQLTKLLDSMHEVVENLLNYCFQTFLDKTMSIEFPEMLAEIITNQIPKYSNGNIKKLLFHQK", "test": "qHTS assay to identify small molecule antagonists of the glucocorticoid receptor (GR) signaling pathway (AID 720692)", "conditions": "GR-bla HeLa, beta-lactamase FRET ratio, dexamethasone-stimulated, 18 h; series mostly up to 58.5 µM; activity change, negative = inhibition: at the top concentration", "summary_of_the_method": "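Dexamethasone (5 nM final) stimulated a stably integrated GRE-beta-lactamase reporter in HeLa cells during 18 h co-incubation with compounds; signal was quantified as fluorescence intensity of B/G FRET substrate after 2 h.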", "values": [
      {"smiles": "COC(=O)c1ccc(I)cc1S(=O)(=O)NC(=O)Nc1nc(C)nc(OC)n1", "activity change, negative = inhibition": "-0.605% (inactive)"},
      {"smiles": "CCCOC(C(=O)OC1CCN(C)CC1)(c1ccccc1)c1ccccc1", "activity change, negative = inhibition": "-1.62% (inactive)"},
      {"smiles": "CCC(C)O", "note": "(stereo not given)", "activity change, negative = inhibition": "-8.07% [at 78.9 µM] (inactive)"},
      {"smiles": "CCCCc1ncc(/C=C(\\Cc2cccs2)C(=O)O)n1Cc1ccc(C(=O)O)cc1", "activity change, negative = inhibition": "2.46% (inactive)"},
      {"smiles": "CCCCNc1ccc(C(=O)OCCOCCOCCOCCOCCOCCOCCOCCOCCOC)cc1", "activity change, negative = inhibition": "28.9% [at 27 µM] (inactive)"},
      {"smiles": "CC(C)Nc1ccc(NC(C)C)c2c1C(=O)c1ccccc1C2=O", "activity change, negative = inhibition": "2.7% (inactive)"},
      {"smiles": "CC[N+]1(CC)CCC(=C(c2ccccc2)c2ccccc2)C1C", "note": "(stereo not given)", "activity change, negative = inhibition": "-1.29% (inactive)"},
      {"smiles": "CC(C)OC(=O)C(C)N(C(=O)c1ccccc1)c1ccc(F)c(Cl)c1", "note": "(stereo not given)", "Potency": "43.6 µM (active)"},
      {"smiles": "Cc1cccc(C)c1NC(=O)CN(CC(=O)O)CC(=O)O", "activity change, negative = inhibition": "-4.08% (inactive)"},
      {"smiles": "OC(CN1CCC(Cc2ccc(F)cc2)CC1)c1ccc(Cl)cc1", "note": "(stereo not given)", "activity change, negative = inhibition": "2.99% (inactive)"},
      {"smiles": "O=C(c1ccc(F)cc1)C1CCN(CCn2c(=S)[nH]c3ccccc3c2=O)CC1", "activity change, negative = inhibition": "26.9% (inactive)"},
      {"smiles": "CCCCC", "Potency": "inactive"},
      {"smiles": "CCCCCCCC#N", "activity change, negative = inhibition": "6.36% (inactive)"},
      {"smiles": "O=[N+]([O-])c1ccc(NCCO)c(OCCO)c1", "activity change, negative = inhibition": "-6.98% (inactive)"},
      {"smiles": "C=CCOC(=O)CCC1CCCCC1", "activity change, negative = inhibition": "15.6% (inactive)"},
      {"smiles": "O=C(OCCCCCCOC(=O)c1ccccc1)c1ccccc1", "activity change, negative = inhibition": "-4.67% (inactive)"},
      {"smiles": "C/C=C/C(=O)CC", "activity change, negative = inhibition": "-7.24% [at 15.1 µM] (inactive)"},
      {"smiles": "CCCCC(CC)COC(=O)CCCCCCCCC(=O)OCC(CC)CCCC", "note": "(stereo not given)", "activity change, negative = inhibition": "-0.21% (inactive)"},
      {"smiles": "CC[N+](C)(CC)CCOC(=O)C(O)(c1ccccc1)C1CCCCC1", "note": "(stereo not given)", "activity change, negative = inhibition": "10.4% (inactive)"},
      {"smiles": "O=C(O)CC(=O)C(=O)O", "activity change, negative = inhibition": "0.123% [at 78.9 µM] (inactive)"},
      {"smiles": "O=S(=O)(Oc1ccc(Cl)cc1)c1ccccc1", "activity change, negative = inhibition": "0% (inactive)"},
      {"smiles": "COC(C)OC", "activity change, negative = inhibition": "-0.455% (inactive)"},
      {"smiles": "O=C(NCCO[N+](=O)[O-])c1cccnc1", "activity change, negative = inhibition": "3.41% (inactive)"},
      {"smiles": "CCN(CC)CCOC(=O)C(c1ccccc1)C1CCCCC1", "note": "(stereo not given)", "activity change, negative = inhibition": "-14.1% (inactive)"},
      {"smiles": "O=C1c2ccccc2S(=O)(=O)N1CCCCN1CCN(c2ncccn2)CC1", "activity change, negative = inhibition": "-8.07% (inactive)"},
      {"smiles": "CC1OC(=O)C(C)OC1=O", "note": "(stereo not given)", "activity change, negative = inhibition": "4.43% (inactive)"},
      {"smiles": "C=CC(=O)OCCOc1ccccc1", "Potency": "21.9 µM (active)"},
      {"smiles": "CCC(Cl)CCC(Cl)C(Cl)CC(Cl)C(Cl)C(Cl)CCl", "note": "(stereo not given)", "activity change, negative = inhibition": "-15.4% (inactive)"},
      {"smiles": "Brc1c2ccccc2cc2ccccc12", "activity change, negative = inhibition": "1.76% [at 78.9 µM] (inactive)"},
      {"smiles": "O=C1C(O)=C(O)C(=O)C(O)=C1O", "activity change, negative = inhibition": "-0.433% (inactive)"},
      {"smiles": "CCCCC(CC)COC(=O)COc1ccc(Cl)cc1Cl", "note": "(stereo not given)", "activity change, negative = inhibition": "-8.84% [at 78.9 µM] (inactive)"},
      {"smiles": "COc1ccc(C)cc1[N+](=O)[O-]", "activity change, negative = inhibition": "-3.53% [at 78.9 µM] (inactive)"},
      {"smiles": "CNC(=O)CN(CCN(CCN(CC(=O)[O-])CC(=O)NC)CC(=O)[O-])CC(=O)[O-].O.[Gd+3]", "Potency": "inactive"},
      {"smiles": "Cc1c(N)cccc1[N+](=O)[O-]", "activity change, negative = inhibition": "-7.27% [at 78.9 µM] (inactive)"},
      {"smiles": "c1cc(CCCc2ccncc2)ccn1", "activity change, negative = inhibition": "-17.3% (inactive)"}
    ]}
  ]
}
